“And” between values parts separate entries of the source, which are not always exact repeats. Equal values may be shown once. A structure can be active in one record and inactive in another. The source made the active and inactive calls. Unless noted, calls follow the shape of the dose curve; as a rule, active = well fitted curve in the direction sought with a large enough effect in the repeat runs; inconclusive = weak or mixed curves; inactive = no such curve, though single readings can be large; an effect the other way counts as inactive or inconclusive.
Key:
[1] = qHTS assay to identify small molecule antagonists of the thyroid receptor (TR) signaling pathway - cell viability counter screen (AID 743064); also: nearly all actives have a fitted effect of over 50% in size; also: potency is read from the fitted curve at half-maximal effect
Procedure, shortened: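 Compounds were tested on GH3.TRE-Luc cells in the presence of T3 at 1 nM final. Following 23.5 h at 37 °C, cell viability was quantified by CellTiter-Fluor.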

[2] = tested on: thyroid hormone receptor (rat, GH3 cells); assay: qHTS assay to identify small molecule agonists of the thyroid receptor (TR) signaling pathway (AID 743066; calls by dose curve; also: potency is read from the fitted curve at half-maximal effect)
[3] = qHTS assay to identify small molecule antagonists of the estrogen receptor alpha (ER-alpha) signaling pathway - cell viability counter screen (AID 743074; calls by dose curve;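 also: HEK293 cells carrying ER-alpha-UAS-bla reporter stimulated with 17beta-estradiol; nearly all actives have a fitted effect of over 45% in size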; also: potency is read from the fitted curve at half-maximal effect)
[4] = qHTS assay to identify small molecule antagonists of the estrogen receptor alpha (ER-alpha) signaling pathway using the BG1 cell line - cell viability counter screen (AID 743081);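 also: compound given together with 17beta-estradiol as the ER stimulus; nearly all actives have a fitted effect of over 45% in size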; also: potency is read from the fitted curve at half-maximal effect
[5] = qHTS assay to identify aromatase inhibitors - cell viability counter screen (AID 743084);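 also: cells stimulated with testosterone during compound exposure; nearly all actives have a fitted effect of over 55% in size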; also: potency is read from the fitted curve at half-maximal effect
[6] = target: Aryl hydrocarbon receptor (Homo sapiens) (UniProt P35869); assay: qHTS assay to identify small molecule that activate the aryl hydrocarbon receptor (AhR) signaling pathway (AID 743085); also: nearly all actives have a fitted effect of over 15% in size; also: potency is read from the fitted curve at half-maximal effect;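 as to activation: HG2L7.5c1 human HepG2 liver cells with stably integrated DRE-driven firefly reporter; series mostly up to about 70 µM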
Aryl hydrocarbon receptor (Homo sapiens), sequence (P35869 whole entry, looked up): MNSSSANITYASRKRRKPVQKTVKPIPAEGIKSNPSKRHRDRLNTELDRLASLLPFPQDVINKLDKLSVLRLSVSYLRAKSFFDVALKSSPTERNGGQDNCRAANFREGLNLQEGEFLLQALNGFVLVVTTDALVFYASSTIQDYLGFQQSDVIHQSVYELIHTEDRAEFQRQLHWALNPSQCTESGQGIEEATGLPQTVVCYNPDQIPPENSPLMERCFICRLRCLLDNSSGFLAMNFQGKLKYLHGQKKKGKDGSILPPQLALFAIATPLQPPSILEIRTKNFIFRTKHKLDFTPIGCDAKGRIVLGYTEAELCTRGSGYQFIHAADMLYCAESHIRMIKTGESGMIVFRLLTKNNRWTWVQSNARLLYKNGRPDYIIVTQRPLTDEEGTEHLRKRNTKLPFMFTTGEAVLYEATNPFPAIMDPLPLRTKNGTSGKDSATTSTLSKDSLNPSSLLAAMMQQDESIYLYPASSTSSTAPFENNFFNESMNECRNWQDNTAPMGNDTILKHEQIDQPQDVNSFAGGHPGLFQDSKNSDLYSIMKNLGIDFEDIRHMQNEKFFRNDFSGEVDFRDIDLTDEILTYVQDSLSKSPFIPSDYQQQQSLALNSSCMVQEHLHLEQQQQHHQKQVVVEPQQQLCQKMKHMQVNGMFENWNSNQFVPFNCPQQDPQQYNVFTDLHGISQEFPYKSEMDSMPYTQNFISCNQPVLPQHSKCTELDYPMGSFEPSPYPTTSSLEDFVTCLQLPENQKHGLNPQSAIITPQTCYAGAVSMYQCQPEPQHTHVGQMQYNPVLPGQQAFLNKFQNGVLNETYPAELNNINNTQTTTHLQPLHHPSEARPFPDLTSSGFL
Procedure, shortened: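 24 h compound exposure, 37C, HepG2-derived HG2L7.5c1 cells with DRE-responsive luciferase. Readouts: fluorescence viability, then luminescence at room temperature after 30 min.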

[7] = qHTS assay to identify small molecule that activate the aryl hydrocarbon receptor (AhR) signaling pathway - cell viability counter screen (AID 743086);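 also: HepG2 liver cells carrying the AhR DRE luciferase reporter; series mostly up to about 70 µM; nearly all actives have a fitted effect of over 45% in size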
Procedure, shortened: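 Cytotoxicity counter screen: CellTiter-Fluor signal (30 min, 37 C) in 4000 HepG2 cells/well carrying the DRE-luciferase reporter, following 24 h compound exposure at 37 C.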

[8] = qHTS assay to identify small molecule antagonists of the peroxisome proliferator-activated receptor gamma (PPARg) signaling pathway - cell viability counter screen (AID 743194); also: nearly all actives have a fitted effect of over 55% in size
Procedure, shortened: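 Viability was measured as CellTiter-Glo luminescence in GeneBLAzer PPARg UAS-bla HEK293H cells. These cells had been exposed 17 h at 37 C to compounds together with rosiglitazone at 50 nM final, with the beta-lactamase readout taken in the same wells.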

[9] = qHTS assay for small molecule agonists of the antioxidant response element (ARE) signaling pathway (AID 743202; active = well fitted activation curve with a large enough effect in the signal ratio in the repeat runs, not every such curve was filed as active; inconclusive = weak or mixed curves, or effect the other way; inactive = no such curve, though single readings can be large or run the other way; the % refers to the signal ratio; also: potency is read from the fitted curve at half-maximal effect)
Procedure, shortened: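 An ARE-responsive beta-lactamase gene stably integrated in HepG2 cells serves as reporter. After 5 h plating and 16 h compound incubation at 37 C, fluorescence of the B/G FRET substrate was measured.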

[10] = qHTS assay for small molecule activators of the heat shock response signaling pathway - cell viability counter screen (AID 743209); also: nearly all actives have a fitted effect of over 50% in size
Procedure, shortened: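 First, HSE-bla HeLa cells were seeded at 1500 cells/well and kept overnight at 37 C. Next, compounds were pinned in and incubated 5 h. After the FRET substrate step, CellTiter-Glo was added and luminescence read 30 min later.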

[11] = qHTS assay for small molecule activators of the heat shock response signaling pathway (AID 743210; active = well fitted activation curve with a large enough effect in the signal ratio in the repeat runs, with a control signal flat, not every such curve was filed as active; inconclusive = weak or mixed curves; the % refers to the signal ratio;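 also: HeLa cells with beta-lactamase reporter driven by heat shock elements; series mostly up to about 63 µM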)
Procedure, shortened: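 In HSE-bla HeLa cells, 5 h compound incubation (37 C) precedes addition of LiveBLAzer B/G substrate; after 2.5 h at room temperature, fluorescence intensity indicates reporter induction.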

[12] = qHTS assay to identify small molecule antagonists of the thyroid receptor (TR) signaling pathway (AID 743065); also: nearly all actives have a fitted effect of over 55% in size; also: potency is read from the fitted curve at half-maximal effect
Procedure, shortened: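 Antagonism measured as loss of luciferase signal in GH3 cells stably carrying a TRE-luciferase reporter, co-treated with compound and T3 (1 nM final) for 23.5 h at 37 C. Viability was read in the same well by CellTiter-Fluor.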

[13] = target: Estrogen receptor (Homo sapiens) (UniProt P03372); assay: qHTS assay to identify small molecule antagonists of the estrogen receptor alpha (ER-alpha) signaling pathway (AID 743069; active = well fitted curve in the direction sought with a large enough effect in the signal ratio in the repeat runs, not every such curve was filed as active; inconclusive = weak or mixed curves, or effect the other way; inactive = no such curve, though single readings can be large or run the other way; the % refers to the signal ratio; also: potency is read from the fitted curve at half-maximal effect)
Estrogen receptor (Homo sapiens), sequence (P03372 whole entry, looked up): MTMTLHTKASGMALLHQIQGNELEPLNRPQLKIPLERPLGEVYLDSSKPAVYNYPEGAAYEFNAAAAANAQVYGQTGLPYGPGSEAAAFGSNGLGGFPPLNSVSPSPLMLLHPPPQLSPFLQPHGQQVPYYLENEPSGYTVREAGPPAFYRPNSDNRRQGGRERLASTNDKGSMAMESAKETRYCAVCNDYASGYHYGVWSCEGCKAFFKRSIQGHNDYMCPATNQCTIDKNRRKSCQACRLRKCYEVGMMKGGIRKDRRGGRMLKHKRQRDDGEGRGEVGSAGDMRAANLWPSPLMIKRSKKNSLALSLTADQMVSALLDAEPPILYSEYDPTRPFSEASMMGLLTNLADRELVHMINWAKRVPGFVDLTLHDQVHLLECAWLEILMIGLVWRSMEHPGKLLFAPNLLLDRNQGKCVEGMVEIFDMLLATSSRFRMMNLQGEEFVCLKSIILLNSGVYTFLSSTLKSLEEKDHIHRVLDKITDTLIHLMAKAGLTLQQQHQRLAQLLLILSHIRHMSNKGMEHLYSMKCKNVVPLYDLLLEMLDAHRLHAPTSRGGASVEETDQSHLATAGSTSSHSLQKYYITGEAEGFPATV
Procedure, shortened: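 Compound effects are measured against 17beta-estradiol stimulation in HEK293 cells with a UAS-controlled beta-lactamase reporter for ER-alpha. Exposure lasts 18 hr at 37C; LiveBLAzer B/G FRET substrate follows for 2 hr at room temperature.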

[14] = target: Estrogen receptor (Homo sapiens) (UniProt P03372); assay: qHTS assay to identify small molecule agonists of the estrogen receptor alpha (ER-alpha) signaling pathway (AID 743075; calls by dose curve; also: potency is read from the fitted curve at half-maximal effect)
[15] = target: Estrogen receptor (Homo sapiens) (UniProt P03372); assay: qHTS assay to identify small molecule agonists of the estrogen receptor alpha (ER-alpha) signaling pathway using the BG1 cell line (AID 743079); also: nearly all actives have a fitted effect of over 20% in size; also: potency is read from the fitted curve at half-maximal effect
[16] = qHTS assay to identify small molecule antagonists of the estrogen receptor alpha (ER-alpha) signaling pathway using the BG1 cell line (AID 743080; calls by dose curve;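 also: BG1 cells stimulated with 17beta-estradiol alongside compound; nearly all actives have a fitted effect of over 25% in size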; also: potency is read from the fitted curve at half-maximal effect)
Procedure, shortened: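 BG1-Luc-4E2 cells (endogenous full-length ER-alpha, 4xERE luciferase) hormone-starved 5 days in charcoal-stripped FBS, plated 4,000/well for 24 h, then compound plus 17beta-estradiol for 21.5 h at 37 C; ONE-Glo luminescence read.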

Aromatase (Homo sapiens) = Aromatase (Homo sapiens) (UniProt P11511); assay: qHTS assay to identify aromatase inhibitors (AID 743083); also: nearly all actives have a fitted effect of over 55% in size; also: potency is read from the fitted curve at half-maximal effect
Aromatase (Homo sapiens), sequence (P11511 whole entry, looked up): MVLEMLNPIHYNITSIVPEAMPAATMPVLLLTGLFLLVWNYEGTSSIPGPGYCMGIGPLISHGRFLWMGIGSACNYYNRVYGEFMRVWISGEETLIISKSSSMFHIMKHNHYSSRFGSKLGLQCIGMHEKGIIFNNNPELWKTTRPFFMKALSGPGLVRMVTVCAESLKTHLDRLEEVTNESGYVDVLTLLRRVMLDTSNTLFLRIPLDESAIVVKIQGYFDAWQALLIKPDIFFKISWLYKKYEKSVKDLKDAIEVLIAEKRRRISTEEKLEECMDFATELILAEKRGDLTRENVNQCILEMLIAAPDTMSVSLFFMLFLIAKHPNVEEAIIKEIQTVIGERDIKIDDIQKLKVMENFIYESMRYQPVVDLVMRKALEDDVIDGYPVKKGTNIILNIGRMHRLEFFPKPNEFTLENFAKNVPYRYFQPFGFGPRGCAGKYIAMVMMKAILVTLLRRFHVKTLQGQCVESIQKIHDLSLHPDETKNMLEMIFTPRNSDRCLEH

[17] = target: Peroxisome proliferator-activated receptor gamma (Homo sapiens) (UniProt P37231); assay: qHTS assay to identify small molecule agonists of the peroxisome proliferator-activated receptor gamma (PPARg) signaling pathway (AID 743094; active = well fitted activation curve with a large enough effect in the signal ratio in the repeat runs, not every such curve was filed as active; inconclusive = weak or mixed curves, or effect the other way; inactive = no such curve, though single readings can be large or run the other way; the % refers to the signal ratio)
Peroxisome proliferator-activated receptor gamma (Homo sapiens), sequence (P37231 whole entry, looked up): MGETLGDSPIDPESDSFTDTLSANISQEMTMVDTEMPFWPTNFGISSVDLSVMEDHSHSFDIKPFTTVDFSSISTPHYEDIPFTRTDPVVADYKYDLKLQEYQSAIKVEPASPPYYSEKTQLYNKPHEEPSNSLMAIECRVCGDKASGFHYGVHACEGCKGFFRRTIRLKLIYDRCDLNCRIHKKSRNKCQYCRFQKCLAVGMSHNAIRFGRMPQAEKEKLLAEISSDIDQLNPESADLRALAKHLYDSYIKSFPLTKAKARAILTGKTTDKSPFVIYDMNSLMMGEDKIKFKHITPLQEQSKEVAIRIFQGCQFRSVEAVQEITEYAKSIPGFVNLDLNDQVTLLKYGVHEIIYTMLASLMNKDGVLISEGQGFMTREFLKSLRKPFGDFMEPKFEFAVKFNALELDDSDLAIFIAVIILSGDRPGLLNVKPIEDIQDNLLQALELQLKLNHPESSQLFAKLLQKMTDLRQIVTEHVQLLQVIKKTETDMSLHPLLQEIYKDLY
Procedure, shortened: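 Quantitative HTS agonist mode: stable HEK293H line with UAS-beta-lactamase reporter under PPARg control, 17 h compound exposure at 37C, fluorescence after 1 h FRET substrate loading at room temperature.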

[18] = qHTS assay for small molecule agonists of the antioxidant response element (ARE) signaling pathway - cell viability counter screen (AID 743203; calls by dose curve; also: nearly all actives have a fitted effect of over 55% in size; also: potency is read from the fitted curve at half-maximal effect)
Procedure, shortened: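 Seeded at 2,000 cells/well, ARE-bla HepG2 cells were incubated 5 hrs before compound addition. After 16 hrs of treatment at 37C with 5% CO2, CellTiter-Glo reagent was added and luminescence read 30 min later.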

[19] = target: Peroxisome proliferator-activated receptor gamma (Homo sapiens) (UniProt P37231); assay: qHTS assay to identify small molecule antagonists of the peroxisome proliferator-activated receptor gamma (PPARg) signaling pathway (AID 743191; calls by dose curve; also: series mostly up to about 63 µM; nearly all actives have a fitted effect of over 30% in size)
Procedure, shortened: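 Beta-lactamase reporter under UAS control in HEK293H PPARg-bla cells; compound treatment 17 h at 37C. Read-out: fluorescence intensity after 1 h room-temperature incubation with LiveBLAzer B/G FRET substrate.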

Measured: Potency

CC(C)CC(C)(O)C#CC(C)(O)CC(C)C (configuration not stated)
inactive: [1] | [2] | [3] | [4] | [5] | [6] | [7] | [8] | [9] | [10] | [11]

CCC(C)(O)CCCC(C)C (configuration not stated)
inactive: [12] | [2] | [13] | [3] | [14] | [15] | [16] | [4] | Aromatase (Homo sapiens) | [5] | [6] | [7] | [17] | [8] | [9] | [18] | [10] | [11]

O=C(Nc1ccc(Cl)cc1)Nc1ccc(Cl)c(Cl)c1
active: [12] 2.66 µM and 2.72 µM and 2.73 µM | [13] 3.47 µM [cytotoxic] | [16] 13.3 µM and 24.2 µM | Aromatase (Homo sapiens) 9.64 µM and 13.7 µM | [5] 19.2 µM and 30.6 µM | [6] 2.16 µM and 2.73 µM
inactive: [2] | [14] | [4] | [17] | [10] | [11]

CC(=O)c1ccccn1
inactive: [1] | [2] | [3] | [4] | Aromatase (Homo sapiens) | [5] | [6] | [7] | [17] | [19] | [8] | [9] | [18] | [10] | [11]

COC(=O)C1=C(C)NC(C)=C(C(=O)OCCN(C)Cc2ccccc2)C1c1cccc([N+](=O)[O-])c1 (configuration not stated)
inactive: [2] | [3] | [14] | [6] | [10]
active: [1] 13.3 µM and 19.2 µM | [13] 23.9 µM [inconclusive] | [4] 54.2 µM | Aromatase (Homo sapiens) 29.8 µM and 60.8 µM | [5] 21.1 µM and 54.2 µM | [18] 24.2 µM and 26.6 µM

C[Si](C)(C)O[Si](C)(C)C
inactive: [1] | [2] | [3] | [4] | Aromatase (Homo sapiens) | [5] | [6] | [17] | [19] | [9] | [18] | [10] | [11]

C[C@]12CCC(=O)C=C1CC[C@@H]1[C@@H]2C(=O)C[C@@]2(C)[C@H]1CC[C@]2(O)C(=O)CO
inactive: [12] | [2] | [13] | [3] | [14] | [15] | [16] | [4] | Aromatase (Homo sapiens) | [5] | [6] | [7] | [8] | [9] | [18] | [10] | [11]

O=C(c1ccccc1)c1ccc(O)cc1O
inactive: [1] | [13] | [4] | Aromatase (Homo sapiens) | [5] | [6] | [7] | [17] | [19] | [8] | [18] | [10] | [11]
active: [14] 19.9 µM [inconclusive] and 38.9 µM [inconclusive] | [15] 9.88 µM and 9.69 µM | [9] 30.6 µM
inactive and 30.6 µM (active): [2]

CCCCC(CC)COCC1CO1 (configuration not stated)
inactive: [12] | [2] | [13] | [3] | [14] | [15] | [16] | [4] | Aromatase (Homo sapiens) | [5] | [6] | [7] | [17] | [19] | [8] | [9] | [18] | [10] | [11]

Cc1ncc[nH]1
inactive and 48.5 µM (active): [6]
inactive: [1] | [2] | [3] | [4] | Aromatase (Homo sapiens) | [5] | [17] | [19] | [8] | [9] | [18] | [10] | [11]

O=C(COc1ccc(Cl)cc1)N1CCN(Cc2ccc3c(c2)OCO3)CC1
inactive: [12] | [2] | [13] | [14] | [4] | Aromatase (Homo sapiens) | [5] | [6] | [7] | [10] | [11]
inactive and 30.9 µM (active): [3]
active: [16] 61.1 µM | [9] 15.4 µM and 29.8 µM

Cc1c(OCC(F)(F)F)ccnc1CS(=O)c1nc2ccccc2[nH]1 (configuration not stated)
inactive: [1] | [3] | [4] | Aromatase (Homo sapiens) | [5] | [17] | [8] | [18] | [10]
active: [6] 4.22 µM and 19.3 µM | [9] 8.41 µM

c1ccc(Nc2ccccc2)cc1
inactive: [1] | [3] | [4] | Aromatase (Homo sapiens) | [5] | [6] | [7] | [17] | [8] | [9] | [18] | [10] | [11]

COc1ccc(C(=O)CC(=O)c2ccc(C(C)(C)C)cc2)cc1
inactive: [2] | [3] | [4] | Aromatase (Homo sapiens) | [5] | [6] | [7] | [17] | [8] | [9] | [18] | [10]
active: [1] 26.6 µM and 65.8 µM

Cc1ccc2c(n1)Oc1ccc(C(C)C(=O)OCC(=O)N(C)C)cc1C2 (configuration not stated)
inactive: [12] | [2] | [13] | [3] | [14] | [15] | [4] | Aromatase (Homo sapiens) | [5] | [17] | [9] | [18] | [10] | [11]
active: [6] 11.9 µM

Brc1cc(Oc2cc(Br)c(Br)c(Br)c2Br)c(Br)c(Br)c1Br
inactive: [1] | [2] | [3] | [4] | Aromatase (Homo sapiens) | [5] | [6] | [7] | [17] | [8] | [10] | [11]

CC(C)=CCC/C(C)=C\CO
24.5 µM (active) and inactive: [2]
inactive: [1] | [3] | [4] | [5] | [6] | [7] | [17] | [8] | [9] | [18] | [10]

From PubChem BioAssay (Tox21)
